The target in assay [1] is Chromobox protein homolog 1 (Homo sapiens) (UniProt P83916). Kind of assay: qHTS Validation Assay for Inhibitors of HP1-beta Chromodomain Interactions with Methylated Histone Tails (AID 488953). Also: nearly all actives have a fitted effect of over 50% in size. Also: potency is read from the fitted curve at half-maximal effect. In a few lines:
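Measured as loss of AlphaScreen luminescence from streptavidin donor and nickel acceptor beads (10 ug/mL final) bridging HP1-beta and biotin-H3(1-18)K9me3, each 50 nM. Compounds met the preassembled complex for 30 min at RT.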
On the technique in general: In qHTS, concentration-response curves come from the screen itself.

Assay [2] deals with Methanococcus maripaludis chaperonin (MmCpn) (UniProt Q6LX38). As to the kind of experiment: High-Throughput Screening for Modulators of Cytosolic Chaperonin Activity: MmCpn Primary Screen (AID 488978). The gist of the method: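 ADP formation read by HTRF Transcreener, 665/590 nm emission after 320 nm excitation. Enzyme: archaeal chaperonin at 50 nM final; substrate ATP 30 uM final; 10 min, 37C, after 5 min compound preincubation at RT.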

Assay [3] concerns the target Transient receptor potential cation channel subfamily V member 1 (Homo sapiens) (UniProt Q8NER1). As to the kind of experiment: HTS Assay for Compounds that Act as Enhancers of the Vanilloid Receptor 1 (AID 488979). The gist of the method: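 TRPV1-expressing cells loaded with Fluo-8 calcium dye; compounds added and calcium influx read kinetically for 3 min (agonist phase), then capsaicin at EC20 added and read 2 min more for enhancement. Fluorescence ex 480/em 520 nm.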

The target in assay [4] is Thyrotropin receptor (Homo sapiens) (UniProt P16473). Kind of assay: qHTS Assay for Antagonists of the Thyroid Stimulating Hormone Receptor (AID 488980). Also: series mostly up to about 58 µM. In a few lines: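 TSHR-HEK293 cells; 70 uM RO 20-1724 PDE inhibitor; compound + EC80 TSH (4 nM final); anti-cAMP cryptate antibody/cAMP-d2 in lysis buffer, 30 min RT; HTRF 665/620 nm read.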
The target in assay [5] is D(1A) dopamine receptor (Homo sapiens) (UniProt P21728). Kind of assay: HTS Assay for Allosteric Agonists of the Human D1 Dopamine Receptor: Primary Screen for Agonists (AID 488981). In a few lines: (§1)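 Tetracycline-induced HEK293 T-REx cells force-coupled to calcium signalling were incubated overnight at 30 C and dye-loaded at room temperature. Calcium flux over 180 s after compound addition flagged agonists; a further 180 s read after EC20 dopamine flagged potentiators.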

The target is the same in assay [6]. Kind of assay: HTS Assay for Allosteric Agonists of the Human D1 Dopamine Receptor: Primary Screen for Antagonists (AID 488983).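 Also: calcium flux response to an EC80 dopamine challenge measured with no-wash dye; nearly all actives have a fitted effect of over 65% in size.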 Also: potency is read from the fitted curve at half-maximal effect. In a few lines: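 Screening of inducible HEK293 T-REx D1 cells: compound first, EC80 dopamine 180 s later, each phase read kinetically for calcium over 180 s.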
Assay [7] deals with ATP-dependent 6-phosphofructokinase (Trypanosoma brucei brucei) (UniProt O15648). Kind of assay: qHTS Assay to Find Inhibitors of T. brucei phosphofructokinase: hit validation (AID 492961). Also: potency is read from the fitted curve at half-maximal effect. In a few lines:
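Percent activity derived from corrected luminescence, normalized between 0x and 1x enzyme controls, then fitted to concentration-response curves. Conditions: 1.25 nM PFK, 0.1 mM ATP, 0.5 mM F6P, 45 min RT.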

Assay [8] in a line: Validation screen for small molecules that induce genotoxicity in human embryonic kidney (HEK293T) cells expressing luciferase-tagged ELG1 (AID 493106). Also: potency is read from the fitted curve at half-maximal effect. The gist of the method: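 Reporter-gene quantitative HTS in HEK293T cells carrying luciferase-tagged ELG1, whose level climbs under genotoxic stress. Compound exposure lasts 16 hr at 37 °C before luciferase detection.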
The target in assay [9] is D(1A) dopamine receptor (Homo sapiens) (UniProt P21728). Kind of assay: HTS Assay for Allosteric Agonists of the Human D1 Dopamine Receptor: Primary Screen for Potentiators (AID 488982). The gist of the method: as §1
Assay [10] has as its target Tyrosyl-DNA phosphodiesterase 1 (Homo sapiens) (UniProt Q9NUW8). Kind of assay: Confirmation Assay for Inhibitors of Tyrosyl-DNA Phosphodiesterase (TDP1) (AID 489007). Also: potency is read from the fitted curve at half-maximal effect; nearly all actives have a fitted effect of over 40% in size. The following applies: recombinant human TDP1 enzymatic activity, dose-response. The gist of the method:
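Confirmation of primary-screen follow-ups in a qHTS format. Substrate cleavage by Tdp1 (1 nM) of a 3'-phosphotyrosine-FITC, 5'-biotin oligo (15 nM) was monitored as decreased AlphaScreen signal after a 5 min room-temperature reaction.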

We go through 31 compounds from PubChem BioAssay (NCATS).

Molecules are shown by their SMILES. Several values for one entry are separate records, joined by “and”; a condition that tells them apart may be missing. Identical values can stand only once. Records with an inconclusive call do not appear. Activity calls are given as the source filed them. Calls follow the shape of the dose curve; as a rule, active = well fitted curve in the direction sought with a large enough effect; inconclusive = small, poorly fitted or top-dose-only effect, or another doubt; inactive = no such curve, though single readings can be large; an effect the other way counts as inactive or inconclusive.

Sequence of Transient receptor potential cation channel subfamily V member 1 (Homo sapiens) (Q8NER1 whole entry, looked up): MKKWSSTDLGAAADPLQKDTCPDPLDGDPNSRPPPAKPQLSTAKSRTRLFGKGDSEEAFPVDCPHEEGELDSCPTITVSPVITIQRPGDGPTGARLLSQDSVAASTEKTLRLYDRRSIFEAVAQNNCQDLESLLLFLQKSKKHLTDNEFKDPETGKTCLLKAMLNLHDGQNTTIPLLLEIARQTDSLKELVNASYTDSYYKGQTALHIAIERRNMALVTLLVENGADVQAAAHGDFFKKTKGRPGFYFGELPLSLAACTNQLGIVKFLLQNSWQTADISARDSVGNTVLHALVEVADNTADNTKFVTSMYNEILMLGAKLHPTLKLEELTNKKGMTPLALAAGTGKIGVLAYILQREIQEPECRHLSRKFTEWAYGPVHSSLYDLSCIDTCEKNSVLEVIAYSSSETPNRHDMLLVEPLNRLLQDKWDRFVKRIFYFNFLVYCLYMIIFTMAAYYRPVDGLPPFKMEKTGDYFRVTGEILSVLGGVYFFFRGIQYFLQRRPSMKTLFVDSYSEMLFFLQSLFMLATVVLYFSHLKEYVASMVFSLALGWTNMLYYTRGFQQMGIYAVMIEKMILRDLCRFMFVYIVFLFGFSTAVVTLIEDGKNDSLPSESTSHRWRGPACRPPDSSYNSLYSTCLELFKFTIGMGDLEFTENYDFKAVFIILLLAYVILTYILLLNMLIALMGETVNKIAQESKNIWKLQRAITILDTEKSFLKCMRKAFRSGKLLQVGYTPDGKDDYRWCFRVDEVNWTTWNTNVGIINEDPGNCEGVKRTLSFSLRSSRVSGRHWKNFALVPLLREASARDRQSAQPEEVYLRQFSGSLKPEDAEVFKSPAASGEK
Sequence of D(1A) dopamine receptor (Homo sapiens) (P21728 whole entry, looked up): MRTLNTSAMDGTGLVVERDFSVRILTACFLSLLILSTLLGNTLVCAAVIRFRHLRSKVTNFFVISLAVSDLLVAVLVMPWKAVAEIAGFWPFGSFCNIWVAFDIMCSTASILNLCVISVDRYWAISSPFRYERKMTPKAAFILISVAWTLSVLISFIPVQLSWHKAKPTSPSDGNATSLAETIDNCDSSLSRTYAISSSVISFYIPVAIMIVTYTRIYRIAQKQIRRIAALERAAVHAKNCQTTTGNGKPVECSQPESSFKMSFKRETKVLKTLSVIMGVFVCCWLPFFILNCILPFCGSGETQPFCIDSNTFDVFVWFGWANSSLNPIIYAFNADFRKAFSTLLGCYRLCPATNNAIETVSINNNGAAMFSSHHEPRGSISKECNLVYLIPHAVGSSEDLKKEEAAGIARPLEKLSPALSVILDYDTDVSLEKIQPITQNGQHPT
Sequence of Tyrosyl-DNA phosphodiesterase 1 (Homo sapiens) (Q9NUW8 whole entry, looked up): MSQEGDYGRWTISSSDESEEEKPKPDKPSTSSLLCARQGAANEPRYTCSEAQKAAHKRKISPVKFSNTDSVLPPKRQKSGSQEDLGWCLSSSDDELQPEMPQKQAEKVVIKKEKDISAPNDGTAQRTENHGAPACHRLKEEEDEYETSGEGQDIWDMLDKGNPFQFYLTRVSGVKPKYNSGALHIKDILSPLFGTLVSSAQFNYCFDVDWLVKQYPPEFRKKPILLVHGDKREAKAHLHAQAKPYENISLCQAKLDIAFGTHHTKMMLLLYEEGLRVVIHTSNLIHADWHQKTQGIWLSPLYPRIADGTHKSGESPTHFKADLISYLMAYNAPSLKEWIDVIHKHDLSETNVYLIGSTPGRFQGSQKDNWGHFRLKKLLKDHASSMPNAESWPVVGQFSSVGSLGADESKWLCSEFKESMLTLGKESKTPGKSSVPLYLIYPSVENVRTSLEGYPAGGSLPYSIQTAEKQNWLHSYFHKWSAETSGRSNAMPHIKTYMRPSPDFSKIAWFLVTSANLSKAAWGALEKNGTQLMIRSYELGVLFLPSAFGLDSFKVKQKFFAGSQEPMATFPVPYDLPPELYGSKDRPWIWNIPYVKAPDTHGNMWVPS
Sequence of Thyrotropin receptor (Homo sapiens) (P16473 whole entry, looked up): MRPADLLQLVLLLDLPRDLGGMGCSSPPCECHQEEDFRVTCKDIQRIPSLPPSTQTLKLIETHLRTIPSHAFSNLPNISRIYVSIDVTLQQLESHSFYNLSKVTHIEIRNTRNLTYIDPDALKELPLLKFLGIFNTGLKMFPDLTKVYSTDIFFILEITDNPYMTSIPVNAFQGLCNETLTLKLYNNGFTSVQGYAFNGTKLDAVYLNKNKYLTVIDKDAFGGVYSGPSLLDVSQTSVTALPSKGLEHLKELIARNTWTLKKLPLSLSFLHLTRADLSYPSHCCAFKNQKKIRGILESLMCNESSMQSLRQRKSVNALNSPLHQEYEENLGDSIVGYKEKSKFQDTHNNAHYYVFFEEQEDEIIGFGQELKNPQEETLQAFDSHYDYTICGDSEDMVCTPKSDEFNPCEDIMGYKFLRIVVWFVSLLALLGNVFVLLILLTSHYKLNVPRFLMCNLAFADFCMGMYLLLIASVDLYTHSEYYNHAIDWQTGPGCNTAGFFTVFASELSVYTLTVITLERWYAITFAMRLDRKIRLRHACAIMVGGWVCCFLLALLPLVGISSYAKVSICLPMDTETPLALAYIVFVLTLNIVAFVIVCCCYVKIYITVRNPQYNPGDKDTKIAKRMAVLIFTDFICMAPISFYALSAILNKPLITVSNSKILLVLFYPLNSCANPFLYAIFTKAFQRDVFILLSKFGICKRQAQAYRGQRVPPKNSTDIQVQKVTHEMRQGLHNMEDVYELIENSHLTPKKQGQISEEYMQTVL
Sequence of ATP-dependent 6-phosphofructokinase (Trypanosoma brucei brucei) (O15648 whole entry, looked up): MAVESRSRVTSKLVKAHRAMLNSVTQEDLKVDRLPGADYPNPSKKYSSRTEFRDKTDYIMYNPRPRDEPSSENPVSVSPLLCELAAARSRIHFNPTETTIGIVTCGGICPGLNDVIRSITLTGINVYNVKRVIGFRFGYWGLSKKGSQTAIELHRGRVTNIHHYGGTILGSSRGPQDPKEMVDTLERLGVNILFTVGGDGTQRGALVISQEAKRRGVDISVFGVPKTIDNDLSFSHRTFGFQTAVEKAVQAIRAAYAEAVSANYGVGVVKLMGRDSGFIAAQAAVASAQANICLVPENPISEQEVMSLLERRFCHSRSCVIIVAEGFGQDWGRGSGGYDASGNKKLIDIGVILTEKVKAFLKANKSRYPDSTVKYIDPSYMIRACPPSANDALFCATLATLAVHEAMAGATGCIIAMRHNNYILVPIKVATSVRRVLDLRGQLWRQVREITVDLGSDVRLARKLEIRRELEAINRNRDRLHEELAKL
Sequence of Methanococcus maripaludis chaperonin (MmCpn) (Q6LX38 1-543): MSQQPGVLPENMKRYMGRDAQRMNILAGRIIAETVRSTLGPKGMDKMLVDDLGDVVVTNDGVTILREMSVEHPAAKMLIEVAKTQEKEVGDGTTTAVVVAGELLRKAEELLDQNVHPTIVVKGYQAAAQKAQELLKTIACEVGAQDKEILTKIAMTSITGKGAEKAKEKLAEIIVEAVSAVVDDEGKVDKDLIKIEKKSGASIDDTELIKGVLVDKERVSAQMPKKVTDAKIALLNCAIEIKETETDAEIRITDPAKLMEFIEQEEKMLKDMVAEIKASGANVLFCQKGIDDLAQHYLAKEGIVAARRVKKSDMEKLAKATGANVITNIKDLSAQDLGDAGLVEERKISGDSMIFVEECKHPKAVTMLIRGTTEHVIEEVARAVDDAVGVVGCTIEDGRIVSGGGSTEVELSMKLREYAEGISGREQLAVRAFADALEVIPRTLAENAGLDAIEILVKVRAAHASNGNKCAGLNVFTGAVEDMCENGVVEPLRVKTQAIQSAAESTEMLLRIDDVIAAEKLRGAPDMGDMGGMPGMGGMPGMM
Sequence of Chromobox protein homolog 1 (Homo sapiens) (P83916 whole entry, looked up): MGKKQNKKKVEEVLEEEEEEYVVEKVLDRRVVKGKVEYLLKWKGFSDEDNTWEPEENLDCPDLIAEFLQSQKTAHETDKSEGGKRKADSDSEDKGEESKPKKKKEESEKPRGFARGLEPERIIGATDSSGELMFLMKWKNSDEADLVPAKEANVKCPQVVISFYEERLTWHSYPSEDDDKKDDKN

With `Cc1cc(C(C)(C)C)cc(C)c1CC1=NCCN1`, the Potency entry in assay [1], in [5], in [6] and in assay [7] was “inactive” each time. Moreover, the compound was called inactive in assay [2], in assay [3] and in assay [4].

`Clc1ccccc1C(c1ccccc1)(c1ccccc1)n1ccnc1`: in [1], the Potency is 0.0084 µM (active). The compound was called inactive in [2], in assay [3] and in [4]. Moreover, the Potency entry in [5], in assay [6], in assay [7] and in assay [8] was “inactive” each time.

Consider `NCCS(=O)(=O)O`, for which the Potency entry in [1] and in [5] was “inactive” each time. For the same compound, the compound was classed as inactive in assay [2], in assay [3] and in assay [4].

For `COC(=O)Nc1nc2ccc(C(=O)c3cccs3)cc2[nH]1`, the Potency result in [1], in assay [5] and in [9] was “inactive” each time. Also, the result in [2], in assay [3] and in assay [4] was inactive. Also, the Potency in assay [8] was 2.31 µM (active).

With `Nc1c2c(nc3ccccc13)CCCC2`, the Potency entry in [1], in assay [5] and in assay [9] was “inactive” in each case. Moreover, the call in assay [2], in assay [3] and in assay [4] was inactive.

As to `CC(C(=O)O)c1cccc(C(=O)c2ccccc2)c1` (stereo not drawn), the Potency result in assay [1], in assay [5], in [6] and in assay [8] was “inactive” in each case. The outcome in assay [2], in assay [3] and in assay [4] was inactive.

On to `N[C@@H](Cc1c[nH]c2ccc(O)cc12)C(=O)O`, for which the Potency entry in [1], in assay [5], in assay [6], in [7] and in assay [8] was “inactive” in each case. Further, the call in assay [2], in assay [3] and in assay [4] was inactive.

In the case of `CCC1(c2ccccc2)C(=O)NCNC1=O`, the Potency result in assay [1] and in [5] was “inactive” in each case. In addition, the outcome in assay [2], in assay [3] and in assay [4] was inactive.

Take `CC(C)NCC(O)c1ccc(O)c(O)c1` (stereo not drawn): the Potency in assay [1] was 0.0106 µM (active). The result in [2], in assay [3] and in [4] was inactive. Moreover, the Potency entry in assay [5], in assay [9] and in [8] was “inactive” in each case.

Turning to `COc1ccccc1OCC(O)CN1CCN(CC(=O)Nc2c(C)cccc2C)CC1` (stereo not drawn), the Potency entry in assay [1], in assay [5], in assay [6] and in [8] was “inactive” throughout. The result in assay [2], in assay [3] and in assay [4] was inactive.

Turning to `Cn1ccc2cc3c(cc21)CCN3C(=O)Nc1cccnc1`, the Potency in assay [1] is 39.8 µM (active). In addition, the compound was called inactive in assay [2], in assay [3] and in assay [4]. Besides, in [5], the Potency entry was “inactive”.

Regarding `NCCc1cnc[nH]1`, the Potency result in assay [1], in assay [5], in assay [9], in [6] and in assay [8] was “inactive” in each case. For the same compound, the outcome in [2], in [3] and in assay [4] was inactive.

Consider `Nc1nnc(-c2cccc(Cl)c2Cl)c(N)n1`, for which the Potency entry in assay [1], in [5], in [6] and in assay [7] was “inactive” each time. For the same compound, the call in assay [2], in [3] and in assay [4] was inactive.

As to `NC(=O)OCC(COC(N)=O)c1ccccc1`, the Potency result in assay [1] and in assay [5] was “inactive” throughout. Also, the compound was called inactive in assay [2], in assay [3] and in assay [4].

Regarding `COc1ccc(C2CNC(=O)C2)cc1OC1CCCC1` (stereo not drawn), the Potency result in assay [1] and in assay [5] was “inactive” each time. The outcome in assay [2], in assay [3] and in assay [4] was inactive.

As for `O=C1c2c(O)ccc(O)c2C(=O)c2c(NCCNCCO)ccc(NCCNCCO)c21`, the Potency in [1] was 5.62 µM (active). The compound was classed as inactive in assay [2], in assay [3] and in assay [4]. In addition, the Potency result in [5], in [9] and in assay [7] was “inactive” each time.

As for `CCOC(=O)C(C)(C)Oc1ccc(Cl)cc1`, the Potency result in assay [1], in assay [5], in [9] and in assay [6] was “inactive” in each case. Also, the result in assay [2], in assay [3] and in assay [4] was inactive.

Take `O=c1c(-c2ccc(O)cc2)coc2cc(O)cc(O)c12`: the Potency result in [1], in [5], in [9] and in assay [6] was “inactive” in each case. The result in [2], in assay [3] and in assay [4] was inactive. In addition, the Potency in assay [8] was 9.2 µM (active).

As to `O=C(c1ccc(F)cc1)C1CCN(CCn2c(=O)[nH]c3ccccc3c2=O)CC1`, the Potency result in [1] and in [5] was “inactive” throughout. The compound was classed as inactive in assay [2], in assay [3] and in [4]. In addition, the Potency in assay [6] is 5.62 µM (active).

As to `CCCCc1oc2ccccc2c1C(=O)c1cc(I)c(OCCN(CC)CC)c(I)c1`, in assay [1], the Potency was 44.7 µM (active). The compound was called inactive in [2], in assay [3] and in assay [4]. For the same compound, the Potency result in assay [5] and in assay [9] was “inactive” each time.

In the case of `Nc1ccn([C@H]2CC[C@@H](CO)O2)c(=O)n1`, the Potency result in [1], in assay [5], in assay [9], in assay [6] and in assay [8] was “inactive” throughout. The result in assay [2], in [3] and in assay [4] was inactive.

For the compound `O=C(Nc1ccc([N+](=O)[O-])cc1Cl)c1cc(Cl)ccc1O`, the Potency entry in assay [1], in [5], in [9] and in assay [8] was “inactive” in each case. For the same compound, the compound was classed as inactive in assay [2], in assay [3] and in [4].

Turning to `O=c1[nH]cc(F)c(=O)[nH]1`, the Potency result in assay [1], in assay [5] and in [9] was “inactive” in each case. The outcome in assay [2], in assay [3] and in [4] was inactive.

Consider `COc1nc(C)nc(Cl)c1NC1=NCCN1`, for which the Potency entry in [1], in [5], in assay [9] and in assay [7] was “inactive” throughout. Further, the compound was classed as inactive in assay [2], in assay [3] and in [4].

`COc1ccccc1N1CCN(CC(O)COc2cccc3ccccc23)CC1` (stereo not drawn): the Potency in assay [1] is 39.8 µM (active). For the same compound, the result in [2], in assay [3] and in assay [4] was inactive. In addition, the Potency result in assay [5], in assay [9] and in assay [6] was “inactive” each time.

Consider `CN(C)CCOC(c1ccccc1)c1ccccc1`, for which the Potency entry in assay [1] and in [5] was “inactive” in each case. Also, the compound was classed as inactive in assay [2], in [3] and in assay [4].

Turning to `CC1COc2c(N3CCN(C)CC3)c(F)cc3c(=O)c(C(=O)O)cn1c23` (stereo not drawn), the Potency entry in [1] and in assay [5] was “inactive” throughout. Further, the call in assay [2], in [3] and in assay [4] was inactive.

For the compound `NS(=O)(=O)c1cc2c(cc1Cl)NCNS2(=O)=O`, the Potency entry in assay [1], in assay [5], in assay [6] and in assay [8] was “inactive” in each case. The result in assay [2], in [3] and in assay [4] was inactive.

Consider `Cn1c(=O)c2[nH]cnc2n(C)c1=O`, for which the Potency entry in assay [1], in assay [5], in [9] and in assay [6] was “inactive” throughout. In addition, the result in assay [2], in assay [3] and in assay [4] was inactive.

As for `NC(=O)NO`, the Potency result in assay [1], in assay [5], in [9], in [6] and in [8] was “inactive” throughout. The result in assay [2], in assay [3] and in [4] was inactive.

As to `Cc1ccc(C(=O)Nc2ccc(S(=O)(=O)O)c3cc(S(=O)(=O)O)cc(S(=O)(=O)O)c23)cc1NC(=O)c1cccc(NC(=O)Nc2cccc(C(=O)Nc3cc(C(=O)Nc4ccc(S(=O)(=O)O)c5cc(S(=O)(=O)O)cc(S(=O)(=O)O)c45)ccc3C)c2)c1`, the Potency in assay [1] is 2 µM (active); in [10], 2.51 µM (active) and 5.62 µM (active) and 1.26 µM (active); in assay [7] it was 7.08 µM (active). Moreover, the compound was classed as inactive in [2], in [3] and in assay [4]. Moreover, the Potency entry in assay [5], in assay [9], in assay [6] and in [8] was “inactive” in each case.
